Where a name gives a salt, the structure may show the parent alone. The whole screen tested about 1,700 compounds, of which about 15 (0.9%) showed activity. The list comes from a sample in which actives are over-represented; it also holds similar structures and randomly drawn compounds. A number with no mark means an inactive call.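 The calls were made as follows: active = infection cut by 80% or more with cell growth above 90% in both runs; inactive = the rest.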

The assay relates to HSV-1 strain 17 YFP-ICP4 in A549. As to the kind of experiment: HSV-1 infection relative to DMSO (ICP4-YFP per H2B-RFP signal); higher = more viral infection (less antiviral activity), active = hit call of the paper. The conditions noted are these: 10 µM; 48 h; MOI: 0.1. On the procedure: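 Selleck FDA-approved library (L1300) screened in duplicate at 10 µM on A549 H2B-mRuby cells in 384-well plates, infected with HSV-1 strain 17 YFP-ICP4 at MOI 0.1 one hour before drug addition. Imaged after 2 days at 37°C. Cell growth (H2B-RFP) and infection (ICP4-YFP) are expressed as % of DMSO-treated wells. Hits: growth >90% and infection <20% of DMSO.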
Regarding `O=C(O)CCCC[C@@H]1CCSS1` (racemic) [Thioctic acid], the HSV-1 infection was 66.1%.

On to `N=C(N)NCCC[C@@H](NC(=O)[C@@H]1CCCN1C(=O)[C@@H]1CSSCCC(=O)N[C@@H](Cc2ccc(O)cc2)C(=O)N[C@@H](Cc2ccccc2)C(=O)N[C@@H](CCC(N)=O)C(=O)N[C@@H](CC(N)=O)C(=O)N1)C(=O)NCC(N)=O` [Desmopressin Acetate], for which the HSV-1 infection is 103%. The result for `NC(=O)CCC(N)C(=O)O` (racemic) [DL-Glutamine] reads 114%; that for `COc1ccc(Cl)c(Nc2nc3ccccc3nc2NS(=O)(=O)c2cccc(NC(=O)C(C)(C)N)c2)c1` [Pilaralisib (XL147)], 93.5%; that for `COc1ccc(-c2nc3cc(C4=NNC(=O)CC4C)ccc3[nH]2)cc1` (configuration not stated) [Pimobendan], 68.5%. For the compound `CC(=O)[C@@]1(O)CC[C@H]2[C@@H]3CCC4=CC(=O)CCC4=C3[C@@H](c3ccc(N(C)C)cc3)C[C@@]21C` [Ulipristal], the HSV-1 infection was 91.8%. Turning to `CCCN(CCC)C(=O)C1=Cc2ccc(-c3ccc(C(=O)N4CCCC4)cc3)cc2N=C(N)C1` [Motolimod (VTX-2337)], the HSV-1 infection was 82.9%. On to `CN[C@H]1C(=O)N[C@@H]2Cc3ccc(cc3)Oc3cc4cc(c3O[C@@H]3O[C@H](C(=O)O)[C@@H](O)[C@H](O)[C@H]3NC(=O)CCCCCCCCC(C)C)Oc3ccc(cc3Cl)[C@@H](O)[C@@H]3NC(=O)[C@H](NC(=O)[C@@H]4NC(=O)[C@@H](NC2=O)c2cc(cc(O)c2Cl)Oc2cc1ccc2O)c1ccc(O)c(c1)-c1c(O[C@H]2O[C@H](CO)[C@@H](O)[C@H](O)[C@@H]2O)cc(O)cc1[C@@H](C(=O)NCCCN(C)C)NC3=O` [Dalbavancin], for which the HSV-1 infection is 95.9%. Turning to `CCCCN1CCCC[C@H]1C(=O)Nc1c(C)cccc1C` [Levobupivacaine HCl], the HSV-1 infection was 70.8%. The result for `COc1ccc([C@H]2CNC(=O)C2)cc1OC1CCCC1` [S- (+)-Rolipram] reads 97.4%; that for `CC(C)C[C@H](N)C(=O)O` [L-Leucine], 100%.

On to `COC(=O)c1ccccc1O` [Methyl salicylate], for which the HSV-1 infection was 81.4%. The same measure for `CCCCC(=O)N(Cc1ccc(-c2ccccc2-c2nn[nH]n2)cc1)C(C(=O)O)C(C)C.CCOC(=O)C(C)CC(Cc1ccc(-c2ccccc2)cc1)NC(=O)CCC(=O)O` (configuration not stated) [Sacubitril/valsartan (LCZ696)]: 116%; for `FC(F)(F)c1ccc(CNc2ccc(Cc3c[nH]c4ncc(Cl)cc34)cn2)cn1` [Pexidartinib (PLX3397)]: 102%; for `Cc1ccccc1N1CCN(CCc2nnc3n2CCCC3)CC1` [Dapiprazole Hydrochloride]: 135%. The same measure for `CC(C)C[C@H](NC(=O)CNC(=O)c1cc(Cl)ccc1Cl)B1OC(=O)C(CC(=O)O)(CC(=O)O)O1` [Ixazomib Citrate (MLN9708)]: 80.4%. The same measure for `CCNC(=O)[C@@H]1CCCN1C(=O)[C@H](CCCNC(=N)N)NC(=O)[C@H](CC(C)C)NC(=O)[C@@H](CC(C)C)NC(=O)[C@H](Cc1ccc(O)cc1)NC(=O)[C@H](CO)NC(=O)[C@H](Cc1c[nH]c2ccccc12)NC(=O)[C@H](Cc1c[nH]cn1)NC(=O)[C@@H]1CCC(=O)N1` [Leuprorelin Acetate]: 105%. As to `CCNC(=O)[C@@H]1CCCN1C(=O)[C@H](CCCNC(=N)N)NC(=O)[C@H](CC(C)C)NC(=O)[C@@H](CC(C)C)NC(=O)[C@H](Cc1ccc(O)cc1)NC(=O)[C@H](CO)NC(=O)[C@H](Cc1c[nH]c2ccccc12)NC(=O)[C@H](Cc1c[nH]cn1)NC(=O)[C@@H]1CCC(=O)N1` [Leuprolide Acetate], the HSV-1 infection is 113%. The result for `O=C(O)c1ccc(-n2nc(-c3ccccc3O)nc2-c2ccccc2O)cc1` [Deferasirox] reads 79.8%; that for `CC(C)(C)NC(=O)N[C@H](C(=O)N1C[C@H]2[C@@H]([C@H]1C(=O)NC(CC1CCC1)C(=O)C(N)=O)C2(C)C)C(C)(C)C` (some centres not stated) [Boceprevir], 110%; that for `COc1c(C)c2c(c(O)c1C/C=C(\C)CCC(=O)O)C(=O)OC2` [Mycophenolic acid], 14.4% (active).

Consider `C[C@H](Oc1ccc(S(C)(=O)=O)cc1C(=O)N1CCN(c2ncc(C(F)(F)F)cc2F)CC1)C(F)(F)F` [Bitopertin], for which the HSV-1 infection is 92.8%. As to `CCCCCCCCOc1ccccc1C(=O)Nc1ccc(C(=O)OCC[N+](C)(CC)CC)cc1` [Otilonium Bromide], the HSV-1 infection was 60.5%. `OC[C@@H](O)CN1CCN(c2ccccc2)CC1` [Levodropropizine]: the HSV-1 infection was 64.9%. The same measure for `CC(C)Nc1cc(-c2c[nH]c(C(=O)N[C@H](CO)c3cccc(Cl)c3)c2)c(Cl)cn1`: 69.3%; for `O=C(Cn1ccnc1[N+](=O)[O-])NCc1ccccc1` [Benznidazole]: 115%.

`CC(C)C[C@H](NC(=O)CNC(=O)c1cc(Cl)ccc1Cl)B(O)O` [Ixazomib (MLN2238)]: the HSV-1 infection is 77.3%. For the compound `N[C@@H]1CN(c2c(F)cc3c(=O)c(C(=O)O)cn([C@@H]4C[C@@H]4F)c3c2Cl)CC12CC2` [Sitafloxacin Hydrate], the HSV-1 infection is 111%.

Regarding `O=C([O-])[O-].[Na+].[Na+]` [Sodium carbonate], the HSV-1 infection is 88%. On to `NC(=O)c1nc(F)cnc1O` [Favipiravir (T-705)], for which the HSV-1 infection was 102%. The result for `O=C1/C(=C2\Nc3ccccc3C2=O)Nc2ccccc21` [Indigo] reads 105%; that for `C=CCN1CCCC1CNC(=O)c1cc2nn[nH]c2cc1OC` (configuration not stated) [Alizapride HCl], 55.1%. The same measure for `CNC(=O)[C@H](Cc1ccccc1)NC(=O)[C@H](CC(C)C)[C@H](CSc1cccs1)C(=O)NO` [Batimastat (BB-94)]: 45.6%. The result for `CCOC(=O)[C@@H](N)Cc1ccc(-c2cc(O[C@H](c3ccc(Cl)cc3-n3ccc(C)n3)C(F)(F)F)nc(N)n2)cc1` [Telotristat Etiprate (LX 1606 Hippurate)] reads 80.1%; that for `CO/N=C(\C(=O)N[C@@H]1C(=O)N2C(C(=O)[O-])=C(C[N+]3(C)CCCC3)CS[C@H]12)c1csc(N)n1` [Cefepime Dihydrochloride Monohydrate], 98%.

In the case of `CCCc1nc(C(C)(C)O)c(C(=O)O)n1Cc1ccc(-c2ccccc2-c2nnn[nH]2)cc1` [Olmesartan], the HSV-1 infection was 114%. As for `C[C@H](Nc1ncnc2nc[nH]c12)c1cc2cccc(Cl)c2c(=O)n1-c1ccccc1` [Duvelisib (IPI-145, INK1197)], the HSV-1 infection is 69.2%. The result for `CSCC[C@H](NC(=O)[C@H](CC(C)C)NC(=O)[C@H](Cc1c[nH]c2ccccc12)NC(=O)[C@H](CCC(N)=O)NC(=O)[C@@H](NC(=O)[C@H](Cc1ccccc1)NC(=O)[C@H](CC(=O)O)NC(=O)[C@H](CCC(N)=O)NC(=O)[C@H](C)NC(=O)[C@H](CCCNC(=N)N)NC(=O)[C@H](CCCNC(=N)N)NC(=O)[C@H](CO)NC(=O)[C@H](CC(=O)O)NC(=O)[C@H](CC(C)C)NC(=O)[C@H](Cc1ccc(O)cc1)NC(=O)[C@H](CCCCN)NC(=O)[C@H](CO)NC(=O)[C@H](Cc1ccc(O)cc1)NC(=O)[C@H](CC(=O)O)NC(=O)[C@H](CO)NC(=O)[C@@H](NC(=O)[C@H](Cc1ccccc1)NC(=O)[C@@H](NC(=O)CNC(=O)[C@H](CCC(N)=O)NC(=O)[C@H](CO)NC(=O)[C@@H](N)Cc1cnc[nH]1)[C@@H](C)O)[C@@H](C)O)C(C)C)C(=O)N[C@@H](CC(N)=O)C(=O)N[C@H](C(=O)O)[C@@H](C)O` [Glucagon HCl] reads 99.3%. The same measure for `COc1cc(CNC(=O)CCCCC=CC(C)C)ccc1O` [Capsaicin(Vanilloid)]: 86.2%; for `CC1(C)CCC(CN2CCN(c3ccc(C(=O)NS(=O)(=O)c4ccc(NCC5CCOCC5)c([N+](=O)[O-])c4)c(Oc4cnc5[nH]ccc5c4)c3)CC2)=C(c2ccc(Cl)cc2)C1` [Venetoclax (ABT-199, GDC-0199)]: 96%; for `CC(O)c1ccc(S(=O)(=O)NC(=O)NC2CCCCC2)cc1` (configuration not stated) [Hydroxyhexamide]: 94.9%.

Take `COc1ccc2c(O[C@@H]3C[C@H]4C(=O)N[C@]5(C(=O)NS(=O)(=O)C6CC6)C[C@H]5/C=C\CCCCN(C)C(=O)[C@@H]4C3)cc(-c3nc(C(C)C)cs3)nc2c1C` [Simeprevir]: the HSV-1 infection was 84.7%. The result for `COc1cc(C(=O)O)ccc1NC(=O)[C@@H]1N[C@@H](CC(C)(C)C)[C@](C#N)(c2ccc(Cl)cc2F)[C@H]1c1cccc(Cl)c1F` [Idasanutlin (RG-7388)] reads 101%. The same measure for `O=c1[nH]c2ccccc2n1CCN1CCN(c2cccc(C(F)(F)F)c2)CC1` [Flibanserin]: 89.9%. The same measure for `CC(C)(Oc1ccc(Cl)cc1)C(=O)OCCOC(=O)c1cccnc1` [Etofibrate]: 109%; for `NCCCC[C@H](NC(=O)[C@@H]1CCCN1C(=O)[C@@H]1CSSC[C@H](NC(=O)CNC(=O)CNC(=O)CN)C(=O)N[C@@H](Cc2ccc(O)cc2)C(=O)N[C@@H](Cc2ccccc2)C(=O)N[C@@H](CCC(N)=O)C(=O)N[C@@H](CC(N)=O)C(=O)N1)C(=O)NCC(N)=O` [Terlipressin Acetate]: 110%; for `CCOc1ccc(Cc2cc([C@@H]3O[C@H](SC)[C@@H](O)[C@H](O)[C@H]3O)ccc2Cl)cc1` [Sotagliflozin (LX4211)]: 111%.

The values above are taken from the supplement of paper PMC11537057.
